IL-1B inflam inh = inflammasome signaling inhibition, IL-1 beta readout; THP-1 LPS/ATP IL-1B secretion, AlphaLISA, 16 h; stronger effect = lower value; activity change, % at 57.5 µM; 360,000 tested, 4.7% active; in the data active = activity change below about -50%; inconclusive = mostly about -30% to -49%
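Secreted IL-1B measured by AlphaLISA bead assay after 16 h compound exposure of THP-1 cells; compounds (final up to 57.5 uM) added 1 h before LPS (250 ng/mL) and ATP (1.25 mM) stimulation; lower signal means less secretion.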
ELG1 DNA repair = ELG1-dependent DNA repair inhibition. HEK293T ELG1-luciferase reporter, luminescence, 16 h; DNA damage induced by 5-fluorouridine. 330,000 tested, 2.3% active. Potency, µM (doses to about 46.1 µM), for the others: at the highest dose activity change, negative = inhibition, hits mostly inhibitors; note: potency is the fitted concentration of half-maximal effect; nearly all actives have a fitted effect of over 55% in size
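5-Fluorouridine DNA damage + compound/DMSO, 2,000 cells/well, 16 h, 37 °C/5% CO2. ONE-Glo, 30 min RT, luminescence. Readout = decrease in reporter signal.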
DT40 TDP1 CPT = DT40-hTDP1 cell growth loss with CPT | AID 686979 | Potency, µM (highest dose often 46.2 µM), inactives show at the highest dose activity change, negative = growth inhibition, hits mostly inhibitors | chicken DT40 Tdp1-/-;hTDP1 cells + 20 nM CPT, ATP luminescence, 48 h | 420,000 tested, 12% active; note: potency is the fitted concentration of half-maximal effect; nearly all actives have a fitted effect of over 55% in size
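Cell growth measured by CellTiter-Glo luminescence after a minimum 48 h, 37 C compound exposure with 20 nM CPT in Tdp1-knockout DT40 cells stably expressing hTDP1, seeded 400/well; qHTS titration format.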
HT1080NT lethal = kills 2HG-producing HT-1080-NT fibrosarcoma cells. 360,000 tested, 1.6% active. HT-1080-NT fibrosarcoma viability, CellTiter-Glo ATP luminescence, 48 h. Potency, µM (top dose mostly 46.1 µM), for the others: at the highest dose activity, negative = less viability, hits mostly cytotoxic. AID 686970;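 note: NT is the 2HG producing partner of a matched IDH1 knockdown line; potency is the fitted concentration of half-maximal effect; 0% = DMSO-treated cells and -100% = media-only wells without cells; nearly all actives have a fitted effect of over 55% in size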
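Viability by CellTiter-Glo luminescence after 48 h compound exposure at 37C of HT-1080-NT cells (750/well, RPMI, 5% FBS). % activity scaled between DMSO wells and medium-only wells, then curve-fitted and categorized by curve class.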
HT1080 IDH1KD tx = toxicity to HT-1080 IDH1 knockdown cells (counter line); HT-1080 IDH1 knockdown viability, ATP luminescence, 48 h; Potency, µM (highest dose often 46.1 µM), inactives show at the top dose activity, negative = toxicity, hits mostly cytotoxic; 360,000 tested, 2% active; AID 686971;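 note: potency is the fitted concentration of half-maximal effect; 0% = DMSO wells and -100% = cell-free medium wells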
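Assay cells: HT-1080 with IDH1 knockdown, 750 per well, RPMI/5% FBS. Exposure: 48 h at 37 °C following 2 h pre-incubation. Read: CellTiter-Glo luminescence; fitted concentration-response, curve class assigned.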
DT40 TDP1 no CPT = qHTS for Inhibitors of human tyrosyl-DNA phosphodiesterase 1 (TDP1): qHTS in cells in absence of CPT; DT40 Tdp1-/- hTDP1 cells, no CPT, ATP luminescence, 48 h; Potency, µM (titrated, usually from 46.2 µM), for inactives: at the highest dose activity change, negative = growth inhibition, most hits filed as inhibitors; 420,000 tested, 15% active; note: potency is the fitted concentration of half-maximal effect; nearly all actives have a fitted effect of over 55% in size
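Luminescent ATP content (CellTiter-Glo) served as the growth readout. Knockout chicken DT40 cells expressing human TDP1 were exposed to compounds without camptothecin for a minimum 48 hr at 37 °C.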
* = called active by the depositor; u = inconclusive; x = no result shown. Hits are enriched below; roughly 19% of the tested compounds scored in any of these assays. Unless noted, calls come from the whole dose curve; as a rule, active = well fitted curve in the direction sought with a large enough effect; inconclusive = small, poorly fitted or top-dose-only effect, or another doubt; inactive = no such curve, though single readings can be large; an effect the other way counts as inactive or inconclusive. Unless noted, % is set by controls: 0 for no effect and ±100 for the full control effect.

SMILES	IL-1B inflam inh	ELG1 DNA repair	DT40 TDP1 CPT	HT1080NT lethal	HT1080 IDH1KD tx	DT40 TDP1 no CPT
CC1CCCCC12NC(=O)N(CC(=O)NCCc1ccccc1)C2=O (stereo unspecified)	15	1%	-7%	9%	1%	1%
CCOC(=O)CN1C(=O)C(O)(C2CCc3ccccc3C2=O)c2ccccc21 (stereo unspecified)	25	-8%	u	19%	17%	u
O=C(Nc1cc(Oc2ccccc2)cc([N+](=O)[O-])c1)C12CC3CC(C1)CC(n1cnc(Cl)n1)(C3)C2	-5	u	u	-16%	-16%	u
COc1ccc(OC)c(S(=O)(=O)N2Cc3ccccc3CC2C(=O)Nc2ccc(C(C)=O)cc2)c1 (stereo unspecified)	x	x	u	x	x	10µM*
CC(C)(C)OC(=O)C[C@@H]1C/C=C\C[C@H](CC(=O)N(CCO)Cc2ccccc2)C(=O)NC[C@H](c2ccccc2)OC1=O	-23	u	u	0%	4%	u
COc1ccc(/C=N/NC(=O)CN(CCc2ccccc2)S(=O)(=O)c2ccc(NC(C)=O)cc2)cc1OC	-19	u	u	-4%	-1%	u
O=c1oc2ccccc2c(Nc2ccc(O)cc2)c1[N+](=O)[O-]	-20	-20%	u	-17%	-17%	-15%
CC1CCCN(c2nc(-c3cccnc3)nc3scc(-c4ccccc4)c23)C1 (stereo unspecified)	-61*	u	u	1%	-18%	18µM*
COc1cccc(NC(=O)C2CCN(S(=O)(=O)c3c(C)noc3C)CC2)c1	x	x	13%	x	x	-14%
Cc1ccc(NC(=O)C[n+]2cc(-c3ccc(C)cc3)n3c2CCC3)cc1	x	0%	4.1µM*	-8%	-1%	5.2µM*
O=C(Nc1ccc(F)cc1F)C1CCCN(c2ncnc3c2nc2n3CCCCC2)C1 (stereo unspecified)	-55*	-24%	13µM*	-23%	-11%	15µM*
Cc1ccccc1NC(=O)Cn1nnc(C(=O)NCc2cccs2)c1N	x	x	9.2µM*	x	x	6.5µM*
CCN(C(=O)c1cccn(Cc2ccccc2C)c1=O)c1ccccc1	x	x	-5%	x	x	u
CC(=O)O[C@]1(C(C)=O)CC[C@H]2[C@@H]3C=C(C)C4=CC(=O)CC[C@@H]4[C@H]3CC[C@@]21C	u	2%	u	u	0%	4.6µM*
Cn1c(=NC(=O)c2ccco2)sc2ccccc21	-2	u	-28%	-21%	-7%	u
O=C(NCc1ccccc1Cl)C1CCN(S(=O)(=O)c2ccc3c(c2)CCCN3C(=O)C2CCC2)CC1	x	x	15µM*	x	x	15µM*
O=C(NS(=O)(=O)c1ccc(NC(=O)C2CCCO2)cc1)c1ccccc1 (stereo unspecified)	19	9%	8%	11%	16%	4%
COc1ccccc1CNc1cc(-c2ccccc2Cl)ncn1	x	x	16µM*	x	x	15µM*
CCOC(=O)c1c(C)oc2ncnc(N3CCN(c4cccc(Cl)c4)CC3)c12	x	x	u	x	x	16µM*
Cc1ccc(S(=O)(=O)NCCC(=O)Nc2cccc(Cl)c2)cc1	-16	-14%	-9%	8%	6%	0%
CC(C)CC1C(=O)N(Cc2cn(Cc3ccco3)nn2)CCS(=O)(=O)N1Cc1ccc(-c2ccc(F)nc2)cc1 (stereo unspecified)	u	x	u	-21%	-29%	23µM*
COc1cccc(NC2=C(Cl)C(=O)OC2OC(=O)c2ccco2)c1 (stereo unspecified)	u	16%	12µM*	u	-23%	15µM*
CSc1ccccc1OCc1cc(C(=O)N2CCN(C)C(c3ccccc3)C2)no1 (stereo unspecified)	-12	x	21µM*	1%	-10%	-71%
Cc1ccc(CC(=O)N(Cc2ccccc2)c2ccccn2)cc1	8	-14%	u	3%	19%	u
O=S(=O)(c1ccc2c(c1)OCO2)N1CCN(c2nc(-c3cccs3)nc3ccccc23)CC1	x	x	u	10%	1%	u
SMILES	IL-1B inflam inh	ELG1 DNA repair	DT40 TDP1 CPT	HT1080NT lethal	HT1080 IDH1KD tx	DT40 TDP1 no CPT
O=C(c1ccc2ccccc2n1)N(CCO)Cc1ccccc1	7	0%	-9%	0%	14%	-18%
N=c1c(C(=O)NCC2CCCO2)cc2c(=O)n3ccccc3nc2n1Cc1ccc(Cl)cc1 (stereo unspecified)	-12	u	10µM*	-5%	7%	16µM*
CCOC(=O)[C@]12CCC=C1N(Cc1cccc3ccccc13)C(=O)[C@H](CC(=O)NCC1CCCCC1)C2	0	x	23µM*	u	u	21µM*
COc1ccc(NC(=O)CN(C)C(=O)/C=C/c2ccc(OCc3ccccc3)cc2)cc1	-3	-7%	-28%	-22%	u	u
Clc1ccc(-c2nc3ccc(Cl)cn3c2Cc2ccsc2)cc1	10	x	-27%	-29%	u	u
CCCCN(CCCC)Cc1cc2ccccc2c2c1COC2	48	22%	13µM*	-5%	-6%	u
O=C(CSc1c2c(nc3cc(Cl)ccc13)CCCC2)NCc1ccccc1Cl	x	x	18µM*	x	x	15µM*
CCCCNc1c(-c2ccc(OC)c(SC(C)CC)c2)nc2cnccn12 (stereo unspecified)	-67*	x	u	-8%	0%	26µM*
COCc1[nH]nc2c1C1(C(=O)N(C)c3ccccc31)C(C#N)=C(N)O2 (stereo unspecified)	0	12%	-3%	-3%	-3%	-1%
Cc1noc(C)c1C(=O)N1CCC[C@@]2(CCN(c3cccc(-c4ccccc4)c3)C2)C1	x	x	16µM*	x	x	18µM*
O=C(O)CCc1ccc(-c2ccc(Br)cc2)o1	-65*	u	-10%	-2%	0%	-5%
CC(=O)c1ccc(NC(=O)CSc2nc(-c3cccc(F)c3)nc3c2c(=O)n(C)c(=O)n3C)cc1	x	x	16%	x	x	-13%
O=[N+]([O-])c1cc(C(F)(F)F)ccc1NCCc1ccccn1	u	x	-10%	0%	2%	u
CC(=O)N1N=C(c2cccc(NS(=O)(=O)c3ccc(C)cc3)c2)CC1c1ccco1 (stereo unspecified)	-20	u	u	-4%	u	u
CCc1c(C)nc2ncnn2c1N1CCCC(C(=O)NCCc2ccc(OC)cc2)C1 (stereo unspecified)	-2	u	u	5%	u	u
Cc1ccc(Cc2c(-c3cccc(Cl)c3)nc3cc(C)c(Br)c(C)n23)cc1	0	x	-43%	-4%	-12%	u
C(=N\Nc1nc2ccccc2[nH]1)/c1cccs1	-71*	u	u	-4%	0%	u
O=C(NCc1cccc(Cl)c1)c1c2c(nc3ccccc13)C(=O)N(C1CCCCC1)C2	x	x	15µM*	x	x	10µM*

Screening data as filed in PubChem.
